In PubChem BioAssay (EPA / NIEHS):
Active and inactive are the calls of the source. Rule for the calls: active = hit-call score of the fitted dose curve at least 0.9, where 1 is the maximum; inactive = score below 0.9.

Columns and labels:
Details in all cases: mRNA level, 48 h; actives raise or lower the signal
[1] = read-out: adenosine kinase (ADK) gene, ADK (gene 132); test: LTEA_HepaRG_ADK: Life Technologies and Expression Analysis (LTEA) Assay for adenosine kinase (ADK) gene using HepaRG (AID 2283471)
Method in brief: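 Read-out is ADK transcript level measured by qRT-PCR and normalised to three housekeeping genes. Cells are human HepaRG, dosed for 48 h at up to 100 uM in 0.5% DMSO. Gain or loss of signal is fitted against DMSO controls.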

[2] = read-out: Alpha-fetoprotein (AFP) gene, AFP (gene 174); test: LTEA_HepaRG_AFP: Life Technologies and Expression Analysis (LTEA) Assay for Alpha-fetoprotein (AFP) gene using HepaRG (AID 2283472)
Method in brief: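 Measures AFP mRNA change in HepaRG after 48 h chemical exposure (8 half-log concentrations, highest 100 uM, 0.5% DMSO). Fold change relative to DMSO, fitted in both directions.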

BCL2L11 (gene 10018) = test: LTEA_HepaRG_BCL2L11: Life Technologies and Expression Analysis (LTEA) Assay for Bcl-2 (BCL2L11) gene using HepaRG (AID 2283473)
Method in brief: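 HepaRG, 48 h exposure, 8-pt half-log series from 100 uM in 0.5% DMSO, duplicates; qRT-PCR (Fluidigm TaqMan) for BCL2L11, housekeeping-normalized; bidirectional curve fit relative to DMSO baseline.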

[3] = read-out: Apolipoprotein A-V (APOA5) gene, APOA5 (gene 116519); test: LTEA_HepaRG_APOA5: Life Technologies and Expression Analysis (LTEA) Assay for Apolipoprotein A-V (APOA5) gene using HepaRG (AID 2283474)
Method in brief: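 HepaRG, 48 h chemical exposure in serum-free induction medium, 8-pt half-log series (top 100 uM), 0.5% DMSO vehicle, duplicates. Readout: APOA5 mRNA by qRT-PCR, housekeeping-normalized; bidirectional fit vs DMSO baseline.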

[4] = read-out: Apoptosis regulator Bcl-2 (Homo sapiens) (UniProt P10415); test: LTEA_HepaRG_BCL2: Life Technologies and Expression Analysis (LTEA) Assay for Bcl-2 gene using HepaRG (AID 2283475)
Method in brief: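 Each chemical was tested in duplicate on HepaRG cultures held in serum-free induction medium for 48 h, highest concentration 100 uM with half-log dilutions. Transcript levels came from multiplexed qRT-PCR, normalised to housekeeping genes; activity was scored in either direction relative to DMSO.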

[5] = read-out: Bcl-2 (BID) gene, BID (gene 637); test: LTEA_HepaRG_BID: Life Technologies and Expression Analysis (LTEA) Assay for Bcl-2 (BID) gene using HepaRG (AID 2283476)
Method in brief: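 Assay used HepaRG hepatic cells treated 48 h in serum-free medium with half-log dilutions from 100 uM. Endpoint: BID mRNA, qRT-PCR, normalized to ACTB/GAPDH/POLR2A.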

Caspase-3 (Homo sapiens) = Caspase-3 (Homo sapiens) (UniProt P42574); test: LTEA_HepaRG_CASP3: Life Technologies and Expression Analysis (LTEA) Assay for cysteine-aspartic acid protease (CASP3) using HepaRG (AID 2283477)
Sequence of Caspase-3 (Homo sapiens) (P42574 whole entry, looked up): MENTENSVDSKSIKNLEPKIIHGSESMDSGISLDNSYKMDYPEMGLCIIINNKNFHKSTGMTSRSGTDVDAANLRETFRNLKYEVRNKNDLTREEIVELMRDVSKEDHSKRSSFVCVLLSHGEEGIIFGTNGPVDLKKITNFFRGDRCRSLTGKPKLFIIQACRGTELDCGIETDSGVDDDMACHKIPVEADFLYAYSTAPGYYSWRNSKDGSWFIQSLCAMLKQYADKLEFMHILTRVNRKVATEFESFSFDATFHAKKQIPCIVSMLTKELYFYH
Method in brief: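 HepaRG, 48 h exposure, 8 conc. (top 100 uM, half-log steps, duplicate), 0.5% DMSO vehicle; qRT-PCR of CASP3 transcript, housekeeping-normalised (ACTB/GAPDH/POLR2A); bidirectional curve fit vs DMSO baseline.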

[6] = read-out: Cytochrome P450 (CYP24A1), CYP24A1 (gene 1591); test: LTEA_HepaRG_CYP24A1: Life Technologies and Expression Analysis (LTEA) Assay for Cytochrome P450 (CYP24A1) using HepaRG (AID 2283478)
Method in brief: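 qRT-PCR read-out: CYP24A1 transcript levels normalized to three housekeeping genes, bidirectional curve fits against 0.5% DMSO baseline. Human HepaRG cells treated 48 h with chemicals at eight concentrations from 100 uM in half-log steps.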

[7] = read-out: Cytochrome P450 (CYP1A2), CYP1A2 (gene 1544); test: LTEA_HepaRG_CYP1A2: Life Technologies and Expression Analysis (LTEA) Assay for Cytochrome P450 (CYP1A2) using HepaRG (AID 2283479)
Method in brief: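 HepaRG, 48 h exposure, top 100 uM, half-log 8-pt, 0.5% DMSO vehicle, duplicates. Readout: TaqMan qRT-PCR of CYP1A2 mRNA, housekeeping-normalized (ACTB/GAPDH/POLR2A). Gain/loss fit relative to DMSO baseline.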

[8] = read-out: cysteine-aspartic acid protease (CASP8), CASP8 (gene 841); test: LTEA_HepaRG_CASP8: Life Technologies and Expression Analysis (LTEA) Assay for cysteine-aspartic acid protease (CASP8) using HepaRG (AID 2283480)
Method in brief: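 Concentration-response in duplicate up to 100 uM (half-log steps, 0.5% DMSO) on differentiated HepaRG cultures for 48 h. Expression change of CASP8 mRNA is determined by TaqMan qRT-PCR with housekeeping-gene normalization.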

[9] = read-out: Cytochrome P450 (CYP2B6), CYP2B6 (gene 1555); test: LTEA_HepaRG_CYP2B6: Life Technologies and Expression Analysis (LTEA) Assay for Cytochrome P450 (CYP2B6) using HepaRG (AID 2283481)
Method in brief: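 Read-out is CYP2B6 mRNA by TaqMan qRT-PCR, normalized to three housekeeping genes and fitted bidirectionally against 0.5% DMSO baseline. Human HepaRG cells received test chemicals for 48 h, top concentration 100 uM, half-log dilutions.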

[10] = read-out: Cytochrome P450 2C19 (Homo sapiens) (UniProt P33261); test: LTEA_HepaRG_CYP2C19: Life Technologies and Expression Analysis (LTEA) Assay for CYP2C19 using HepaRG (AID 2283482)
Method in brief: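 HepaRG, 48 h chemical exposure, 8-pt half-log series from 100 uM in 0.5% DMSO, duplicates. Readout: CYP2C19 mRNA by TaqMan qRT-PCR, housekeeping-normalized. Bidirectional fit vs DMSO baseline; phenobarbital 1mM as induction control.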

CYP2C8 (gene 1558) = test: LTEA_HepaRG_CYP2C8: Life Technologies and Expression Analysis (LTEA) Assay for CYP2C8 using HepaRG (AID 2283483)
Method in brief: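 This is a transcriptional endpoint in HepaRG cultures: 48 h exposure, highest concentration 100 uM. CYP2C8 mRNA is quantified by TaqMan qRT-PCR.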

CYP2C9 (gene 1559) = test: LTEA_HepaRG_CYP2C9: Life Technologies and Expression Analysis (LTEA) Assay for CYP2C9 using HepaRG (AID 2283484)
Method in brief: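 Eight-point concentration-response (highest 100 uM, half-log dilutions) in HepaRG cells for 48 h; CYP2C9 expression by qRT-PCR normalized to ACTB, GAPDH, POLR2A. Bidirectional fit, DMSO baseline.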

CYP2E1 (gene 1571) = test: LTEA_HepaRG_CYP2E1: Life Technologies and Expression Analysis (LTEA) Assay for CYP2E1 using HepaRG (AID 2283485)
Method in brief: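 Assay uses 48 h exposure of HepaRG hepatic cells, eight concentrations to 100 uM. Expression of CYP2E1 is quantified by TaqMan qRT-PCR with ACTB, GAPDH and POLR2A normalization; curves fitted in both directions relative to vehicle.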

CYP4A11 (gene 1579) = test: LTEA_HepaRG_CYP4A11: Life Technologies and Expression Analysis (LTEA) Assay for CYP4A11 using HepaRG (AID 2283486)
Method in brief: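 CYP4A11 transcript levels were quantified by TaqMan qRT-PCR after HepaRG human liver cells were treated for 48 hours with test chemicals (top 100 uM, half-log dilutions, 0.5% DMSO). Gain or loss of signal was fitted relative to DMSO.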

[11] = read-out: DNA damage-inducible transcript 3 (DDIT3), DDIT3 (gene 1649); test: LTEA_HepaRG_DDIT3: Life Technologies and Expression Analysis (LTEA) Assay for DNA damage-inducible transcript 3 (DDIT3) using HepaRG (AID 2283488)
Method in brief: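 Eight-point concentration-response (100 uM highest, half-log dilutions) in HepaRG, 48 h, duplicate wells. Endpoint: qRT-PCR mRNA, normalized (ACTB, GAPDH, POLR2A), bidirectional fitting with DMSO as baseline.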

[12] = read-out: Pro-epidermal growth factor (Homo sapiens) (UniProt P01133); test: LTEA_HepaRG_EGF: Life Technologies and Expression Analysis (LTEA) Assay for Epidermal growth factor (EGF) using HepaRG (AID 2283489)
Method in brief: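 qRT-PCR readout of EGF transcript after 48 h chemical exposure of HepaRG cells; eight concentrations from 100 uM down in half-log steps, duplicate wells, 0.5% DMSO vehicle. Bidirectional curve fitting against DMSO baseline.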

[13] = read-out: Early growth response protein 1 (EGR1) transcription factor, EGR1 (gene 1958); test: LTEA_HepaRG_EGR1: Life Technologies and Expression Analysis (LTEA) Assay for Early growth response protein 1 (EGR1) transcription factor using HepaRG (AID 2283490)
Method in brief: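 EGR1 expression change in human HepaRG after 48 h chemical exposure, assessed by housekeeping-normalized qRT-PCR; concentration-response up to 100 uM, fitted in both directions against DMSO controls.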

[14] = read-out: Cytochrome P450 3A4 (Homo sapiens) (UniProt P08684); test: LTEA_HepaRG_CYP3A4: Life Technologies and Expression Analysis (LTEA) Assay for CYP3A4 using HepaRG (AID 2283487)
Method in brief: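 HepaRG, 48 h exposure, 8-pt CRC from 100 uM (half-log), 0.5% DMSO, duplicates; serum-free induction medium. Readout: CYP3A4 mRNA, qRT-PCR, ACTB/GAPDH/POLR2A normalization. Bidirectional fit vs DMSO.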

Measured: AC50

Sequence of Apoptosis regulator Bcl-2 (Homo sapiens) (P10415 whole entry, looked up): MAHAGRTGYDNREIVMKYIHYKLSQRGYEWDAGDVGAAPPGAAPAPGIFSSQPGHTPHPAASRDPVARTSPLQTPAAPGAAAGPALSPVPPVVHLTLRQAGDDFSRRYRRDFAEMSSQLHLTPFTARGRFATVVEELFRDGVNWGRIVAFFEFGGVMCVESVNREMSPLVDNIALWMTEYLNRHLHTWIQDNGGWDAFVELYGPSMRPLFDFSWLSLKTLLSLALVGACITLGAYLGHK
Sequence of Cytochrome P450 3A4 (Homo sapiens) (P08684 whole entry, looked up): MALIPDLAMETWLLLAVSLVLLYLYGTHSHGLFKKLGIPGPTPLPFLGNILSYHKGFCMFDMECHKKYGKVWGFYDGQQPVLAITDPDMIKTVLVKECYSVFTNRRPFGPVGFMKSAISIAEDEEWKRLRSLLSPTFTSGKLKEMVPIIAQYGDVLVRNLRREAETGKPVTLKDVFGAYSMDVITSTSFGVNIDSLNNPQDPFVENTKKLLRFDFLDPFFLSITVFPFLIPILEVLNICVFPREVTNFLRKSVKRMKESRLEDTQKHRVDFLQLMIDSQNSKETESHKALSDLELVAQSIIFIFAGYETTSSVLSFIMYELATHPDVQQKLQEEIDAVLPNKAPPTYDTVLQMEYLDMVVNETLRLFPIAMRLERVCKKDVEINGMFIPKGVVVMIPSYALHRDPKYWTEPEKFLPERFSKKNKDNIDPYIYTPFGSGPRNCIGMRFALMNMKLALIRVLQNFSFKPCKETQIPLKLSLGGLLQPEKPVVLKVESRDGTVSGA
Sequence of Cytochrome P450 2C19 (Homo sapiens) (P33261 whole entry, looked up): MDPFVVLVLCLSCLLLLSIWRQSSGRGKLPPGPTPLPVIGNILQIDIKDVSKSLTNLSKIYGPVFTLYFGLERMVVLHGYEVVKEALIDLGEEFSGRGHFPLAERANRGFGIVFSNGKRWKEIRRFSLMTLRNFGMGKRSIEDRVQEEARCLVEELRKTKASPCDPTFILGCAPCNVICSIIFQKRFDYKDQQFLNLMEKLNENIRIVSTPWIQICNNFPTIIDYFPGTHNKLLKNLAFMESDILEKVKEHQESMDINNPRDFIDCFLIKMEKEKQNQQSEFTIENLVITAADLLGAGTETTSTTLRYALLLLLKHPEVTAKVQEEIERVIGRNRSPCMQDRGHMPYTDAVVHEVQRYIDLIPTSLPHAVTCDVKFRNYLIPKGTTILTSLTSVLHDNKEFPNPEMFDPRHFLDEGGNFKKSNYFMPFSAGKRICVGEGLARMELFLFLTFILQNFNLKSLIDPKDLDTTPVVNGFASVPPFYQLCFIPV

Clc1ccccc1C(c1ccccc1)(c1ccccc1)n1ccnc1
active: [1] 93 µM | [2] 20.1 µM | BCL2L11 (gene 10018) 50 µM | [3] 20.8 µM | [4] 23 µM | [7] 7.26 µM | [9] 26 µM | [10] 27.4 µM | CYP2C8 (gene 1558) 23.9 µM | CYP2C9 (gene 1559) 93.4 µM | CYP2E1 (gene 1571) 11.3 µM | CYP4A11 (gene 1579) 15.8 µM | [11] 86.5 µM | [12] 15.8 µM | [13] 71.5 µM
inactive: [5] | Caspase-3 (Homo sapiens) | [6] | [8]

O=CCCCC=O
not listed: [10]
inactive: all other assays above

CCOC(=O)O[C@H](C)OC(=O)c1ccc2c(c1)cc(C(=O)NC1CCN(C(C)C)CC1)n2Cc1cc(-c2ccc(Cl)s2)on1
active: [7] 69.7 µM | CYP4A11 (gene 1579) 47.2 µM
inactive: all other assays above

CC(C)(O)c1ccc(CNC(=O)c2cccnc2Oc2ccc3nonc3c2)cc1
active: [7] 50 µM | [9] 0.987 µM | CYP2C8 (gene 1558) 13 µM | CYP2E1 (gene 1571) 34.2 µM | [14] 8.42 µM
not listed: [10]
inactive: all other assays above

COc1cccc([C@H](O)C2CCN(CCc3ccc(F)cc3)CC2)c1OC
active: [7] 58.9 µM | [9] 13.9 µM | [10] 50 µM | CYP2E1 (gene 1571) 16.7 µM | [14] 50 µM | [11] 70.5 µM
inactive: all other assays above

CCCCCCCC[Si](OCC)(OCC)OCC
inactive: all assays above

CCO[Si](CCCNC(N)=O)(OCC)OCC
not listed: [7] | [10]
inactive: all other assays above

Cc1ccc2oc(CN(Cc3ccccc3)C(=O)Nc3c(F)cc(F)cc3F)c(-c3ccc(Cl)cc3)c2c1
active: [2] 32 µM | [3] 44.2 µM | [4] 44.2 µM | [9] 77 µM | CYP2C9 (gene 1559) 12.4 µM | CYP2E1 (gene 1571) 28.4 µM | CYP4A11 (gene 1579) 34.8 µM | [14] 5.39 µM | [11] 64.3 µM
not listed: [7] | [10]
inactive: all other assays above

CCCCCCCCCCCC[N+](C)(C)C
inactive: [1] | [2] | [5] | Caspase-3 (Homo sapiens) | [6] | [7] | [8] | [12]
active: BCL2L11 (gene 10018) 90.3 µM | [3] 79.4 µM | [4] 84.4 µM | [9] 92.4 µM | [10] 93.6 µM | CYP2C8 (gene 1558) 78.4 µM | CYP2C9 (gene 1559) 91.4 µM | CYP2E1 (gene 1571) 94.1 µM | CYP4A11 (gene 1579) 76.2 µM | [14] 58.6 µM | [11] 78.1 µM | [13] 83.9 µM

c1ccc2ccccc2c1
active: [9] 12.1 µM
not listed: [14]
inactive: all other assays above

CN1C(=O)CC[C@H]1c1cccnc1
active: [7] 91.4 µM
not listed: [10]
inactive: all other assays above
